Source: PubChem BioAssay (Sanford-Burnham Center for Chemical Genomics)
The list is not random: actives were taken first. Their share in the collection is about 4%.
TIM10 inh – growth inhibitors of isogenic TIM10 control yeast, primary screen, counter-screen for tim10-1 yeast inhibitor project, luminescence, uHTS. S. cerevisiae TIM10 strain growth, BacTiter-Glo luminescence, 24 h. inhibition, % at 10 µM. hit rate 1.4% among 330,000. AID 463195, 2010;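 active = inhibition of 40% or more at the single tested concentration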;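 note: wild-type TIM10 isogenic control strain grown at permissive 25 °C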
NLRP3 yeast inh – NALP3 inflammasome inhibitors in reconstituted yeast, primary screen, luminescence, uHTS. Yeast reconstituted NLRP3/ASC/caspase-1, beta-gal luminescence, 24 h. inhibition, % at 10 µM. hit rate 0.39% among 330,000;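 active = inhibition of 50% or more; inactive = inhibition below 50%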;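 note: plate controls were induced DMSO wells for no effect and uninduced yeast grown without galactose for full effect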
NALP1 yeast inh – NALP1 inflammasome inhibitors in reconstituted yeast, colorimetric, S. cerevisiae, triplicate retest. S. cerevisiae NALP1/ASC/caspase-1 growth, X-gal OD620, 72 h. inhibition, % at 10 µM. hit rate 0.61% among 280,000; in the data active = inhibition mostly above about 24%, no sharp cut-off; inactive = mostly below about 32%
tim10-1 inh – growth inhibitors of tim10-1 mutant yeast, primary screen, luminescence, uHTS; AID 463190, 2010; S. cerevisiae tim10-1 ts strain growth, BacTiter-Glo, 24 h; hit rate 2.2% among 330,000; inhibition, % at 20 µM;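 active = inhibition of at least 40%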;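 note: mutant grown at 25 °C; 0% = DMSO wells with yeast and 100% = wells holding no yeast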
tim23-1 inh – growth inhibitors of tim23-1 mutant yeast, primary screen, luminescence, uHTS; S. cerevisiae tim23-1 growth, BacTiter-Glo luminescence, 24 h; inhibition, % at 20 µM; hit rate 1.3% among 330,000; AID 463212, 2010;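 active = growth inhibition of the mutant yeast at or above 50%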;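 note: temperature-sensitive mutant grown at 25 °C; plate controls were DMSO-treated mutant yeast for no effect and medium wells lacking yeast for full effect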
tim10-1 confirm – growth inhibitors of tim10-1 mutant yeast, confirmation, single concentration, luminescence, S. cerevisiae; inhibition, % at 20 µM; hit rate 56% among 7,400; shares compounds with tim10-1 inh; S. cerevisiae tim10-1 ts strain growth, BacTiter-Glo, 24 h;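 active = inhibition of yeast growth at or above a set limit in either of two repeat tests at 20 µM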;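 note: tim10-1 mutant grown at permissive 25 °C to find synthetic lethal compounds; 0% = DMSO yeast wells and 100% = medium wells without yeast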
TIM10 conf – growth inhibitors of wild-type TIM10 yeast, confirmation, counter-screen for tim10-1 synthetic lethality project, single concentration, luminescence, S. cerevisiae. inhibition, % at 10 µM. hit rate 63% among 4,600. AID 463215, 2010. S. cerevisiae tim10 strain growth, BacTiter-Glo luminescence, 24 h. shares compounds with TIM10 inh;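 active = inhibition of yeast growth at or above a set limit in either of two replicates at 10 µM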;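 note: this counterscreen used the strain with wild-type TIM10; 0% = yeast with DMSO and 100% = medium wells lacking yeast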
tim23-1 confirm – tim23-1 mutant yeast growth inhibitors, confirmation, luminescence, single concentration; shares compounds with tim23-1 inh; S. cerevisiae tim23-1 growth, BacTiter-Glo luminescence, 24 h; inhibition, % at 20 µM; hit rate 83% among 4,400; AID 463218, 2010;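 active = inhibition above about 39% in either of two replicate wells at 20 µM, limit read from the data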;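 note: temperature-sensitive tim23-1 mutant grown at 25 °C; 0% = DMSO wells with yeast and 100% = medium wells without yeast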
Starred values were filed as active, the others as inactive; nt = no result shown.

SMILES	TIM10 inh	NLRP3 yeast inh	NALP1 yeast inh	tim10-1 inh	tim23-1 inh	tim10-1 confirm	TIM10 conf	tim23-1 confirm
COc1ccccc1C1CC(c2ccccc2)=NN1C(=O)c1ccccc1 (stereo not drawn)	39	4	4	42*	62*	46*	nt	52*
O=C(COC(=O)C1CC2C=CC1C2)Nc1cccc(S(=O)(=O)N2CCCCC2)c1 (stereo not drawn)	21	2	4	17	14	nt	nt	nt
CC(C)(C)C(=O)CC1(O)C(=O)N(Cc2ccccc2)c2ccccc21 (stereo not drawn)	5	8	-14	27	5	nt	nt	nt
CC1CN(Cc2ccccc2)c2nc3c(c(=O)n(C)c(=O)n3C)n2C1 (stereo not drawn)	-8	13	18	-2	15	nt	nt	nt
COc1cccc(NC(=O)CCNC(=O)Cn2ccc3ccccc3c2=O)c1	-24	14	9	4	6	nt	nt	nt
O=[N+]([O-])c1nn(-c2ccc3c(c2)OCCO3)n(O)c1=NC1CCCCCC1	55*	26	-2	53*	56*	56*	45*	48*
Cc1cc(C)nc(S/C=C/C(=O)c2ccccc2F)n1	53*	33	30	43*	64*	28	53*	63*
Cc1ccc(/C(N)=N/OC(=O)/C=C/c2ccccc2)cc1	72*	21	-2	60*	67*	47*	78*	77*
N/C(=N\OC(=O)CCc1ccccc1)c1cccc(Br)c1	63*	10	2	70*	81*	64*	60*	76*
CC(C)CNC(=S)NC(=O)c1csc([N+](=O)[O-])c1	37	-9	12	42*	63*	32*	nt	64*
COCc1ccccc1C1=CC(=O)C[C@H](c2ccc(OC)cc2)C1	-5	19	nt	10	28	nt	nt	nt
COc1cccc(NC=C2C(=O)OC3(CCCCC3)OC2=O)c1	58*	23	17	66*	74*	70*	72*	74*
N#C/C(=C\c1cccc(Oc2ccccc2)c1)C(=O)N1CCOCC1	82*	30	9	81*	80*	80*	78*	76*
CC(Oc1ccc(Cl)cc1Cl)C(=O)NC1=NN(c2ccccc2)C(=O)C1 (stereo not drawn)	11	9	7	52*	61*	33*	nt	-52
COc1ccc(-c2nnc(SCC(=O)Oc3ccc(C)cc3)o2)cc1	89*	0	3	91*	53*	84*	91*	58*
Cc1cc(C)c(OCC(=O)OCC(=O)N2CCCc3ccccc32)c(C)c1	3	21	nt	17	24	nt	nt	nt
O=C(NCCc1ccccc1)C(=O)c1c(-c2ccccc2)cc2ccccn12	27	18	10	51*	53*	36*	nt	54*
O=C(NC1CC(=O)N(c2ccc3c(c2)OCCO3)C1)N1CCCCC1 (stereo not drawn)	5	13	nt	14	0	nt	nt	nt
CC(NS(=O)(=O)c1c(N)n(C)c(=O)n(C)c1=O)c1ccccc1 (stereo not drawn)	0	6	18	4	19	nt	nt	nt
CC1CC(C)CN(S(=O)(=O)c2ccc(NC(=O)[C@@H]3CCCN3C(=O)c3cccs3)cc2)C1 (stereo partly drawn)	13	5	nt	11	15	nt	nt	nt
COc1cc(/C=C/C(=O)c2c(O)ccc3c(C)cc(=O)oc23)ccc1O	57*	32	16	78*	73*	72*	73*	82*
CCN(C[C@H]1N[C@@](Cc2ccccc2)(C(=O)OC)[C@H]2C(=O)N(Cc3ccccc3)C(=O)[C@@H]12)C(=O)Nc1ccc(C(F)(F)F)cc1	72*	19	nt	76*	70*	81*	69*	75*
O=C(c1ccc2c(c1)OCCO2)C1CCN(S(=O)(=O)c2ccc(F)cc2)CC1	50*	19	4	43*	57*	42*	40*	47*
C=C1CCc2c([nH]c3ccc(OCC(C)C)cc23)C1=O	38	7	10	47*	59*	23	nt	57*
CCn1ncc([N+](=O)[O-])c1C(=O)Nc1nc2cccc(C)c2s1	32	38	2	47*	51*	24	nt	50*
SMILES	TIM10 inh	NLRP3 yeast inh	NALP1 yeast inh	tim10-1 inh	tim23-1 inh	tim10-1 confirm	TIM10 conf	tim23-1 confirm
O=c1ccc2ccc(OCc3nnc(-c4ccccc4Br)o3)cc2o1	6	12	-6	12	10	nt	nt	nt
COc1ccc(N2CCN(c3ncnc4scc(-c5ccc(C)cc5)c34)CC2)cc1	14	16	13	-26	10	nt	nt	nt
Cc1ccc(OCCNc2ccc(C(F)(F)F)cc2[N+](=O)[O-])cc1	1	8	21	3	7	nt	nt	nt
Cc1cc(-c2ccc(C)c(S(=O)(=O)NCCc3ccc(S(N)(=O)=O)cc3)c2)on1	3	-12	13	-4	-3	nt	nt	nt
Cc1nc2c(-c3ccc(F)cc3)cnn2c(N)c1-c1ccccc1	45*	4	17	46*	74*	35*	52*	42*
O=C(CSc1nnc(SCC(=O)c2ccco2)s1)c1ccco1	-3	13	9	27	29	nt	nt	nt
Cc1ccccc1/C=N/n1c(C2CCCCC2)n[nH]c1=S	26	17	-12	27	40	nt	nt	nt
Nc1ccc2oc(-c3cc(Br)ccc3Cl)nc2c1	41*	16	0	54*	59*	41*	36*	55*
c1ccc2c(CN3CCOCC3)c3ccccc3c(CN3CCOCC3)c2c1	61*	8	-8	53*	84*	52*	50*	24
CCOC(=O)/C=C/C(=O)OCC(=O)Nc1ccc(Cl)cc1Cl	30	-6	28*	47*	54*	46*	nt	73*
COc1ccc(/C=C\C(=O)c2c(O)ccc3c(C)cc(=O)oc23)cc1OC	47*	37	11	53*	54*	50*	51*	52*
N#Cc1c([N+](=O)[O-])cc([N+](=O)[O-])cc1S(=O)(=O)Cc1ccccc1	54*	0	nt	62*	67*	61*	64*	87*
CC(Oc1ccc2c(c1)oc(=O)c1ccccc12)C(=O)NC(Cc1c[nH]c2ccc(O)cc12)C(=O)O (stereo not drawn)	0	17	11	11	0	nt	nt	nt
